Laboratory results published in PubChem BioAssay (NCATS).
Inconclusive results are not listed. The source made the active and inactive calls. Unless noted, calls follow the shape of the dose curve; as a rule, active = well fitted curve in the direction sought with a large enough effect; inconclusive = small, poorly fitted or top-dose-only effect, or another doubt; inactive = no such curve, though single readings can be large; an effect the other way counts as inactive or inconclusive.

Tests used:
[1] = target: Pyruvate kinase PKM (Homo sapiens) (UniProt P14618); test: qHTS Assay for Activators of Human Muscle Pyruvate Kinase (AID 954; active = well fitted curve in the direction sought with a large enough effect, not every such curve was filed as active)
Sequence of Pyruvate kinase PKM (Homo sapiens) (P14618 whole entry, looked up): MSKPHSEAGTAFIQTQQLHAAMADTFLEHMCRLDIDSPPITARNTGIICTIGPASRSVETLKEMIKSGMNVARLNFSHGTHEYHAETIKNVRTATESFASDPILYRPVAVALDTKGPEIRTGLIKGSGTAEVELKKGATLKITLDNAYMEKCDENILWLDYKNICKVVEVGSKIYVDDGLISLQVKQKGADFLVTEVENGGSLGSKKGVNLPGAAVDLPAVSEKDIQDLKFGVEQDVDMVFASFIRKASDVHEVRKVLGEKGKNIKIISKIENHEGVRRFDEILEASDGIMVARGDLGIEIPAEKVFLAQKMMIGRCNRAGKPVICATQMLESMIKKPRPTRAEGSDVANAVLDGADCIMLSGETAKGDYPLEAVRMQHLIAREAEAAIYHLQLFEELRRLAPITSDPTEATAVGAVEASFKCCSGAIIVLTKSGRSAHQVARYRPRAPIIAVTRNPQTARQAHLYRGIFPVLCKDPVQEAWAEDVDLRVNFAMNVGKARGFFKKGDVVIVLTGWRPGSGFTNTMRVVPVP
Procedure, shortened: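 Human PKM2 activity is measured as ATP generation, detected by luciferase-coupled luminescence. The enzyme (0.1 nM) acts on 0.5 mM PEP and 0.1 mM ADP for 1 h at ambient temperature; data are normalized to uninhibited and full-inhibition wells.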

[2] = MultiTox-Fluor Cytotoxicity Assay - LYMP1-001 - Dead Cells (AID 946)
Procedure, shortened: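 Cytotoxicity as increased dead-cell protease fluorescence (bis-AAF-R110, 485/520 nm), read 60 min after MultiTox-Fluor reagent. Human lymphoblastoid line exposed 16 h; Hill-fitted AC50, with DMSO as 0% and 15 uM tetraoctylammonium bromide as 100%.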

[3] = MultiTox-Fluor Cytotoxicity Assay - LYMP1-001 - Live Cells (AID 947)
[4] = Cell Viability - LYMP1-002 - Assay at 16 hr (AID 948)
Procedure, shortened: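 Acute cytotoxicity is scored as a concentration-dependent fall in intracellular ATP in a human lymphoblastoid line (LYMP1-002) after 16 hr compound exposure at 37 C, measured by luciferase luminescence.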

[5] = MultiTox-Fluor Cytotoxicity Assay - LYMP1-002 - Live Cells (AID 955);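 also: cells exposed to compound for 16 hours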
Procedure, shortened: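 Human lymphoblastoid LYMP1-002 cells, 2500/well, treated 16 h at 37 C in complete medium. Live-cell protease activity via GF-AFC fluorescence (Ex/Em 405/510) after 60 min reagent incubation; AC50 from Hill fits.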

[6] = MultiTox-Fluor Cytotoxicity Assay - LYMP1-002 - Dead Cells (AID 960); also: nearly all actives have a fitted effect of over 60% in size
Procedure, shortened: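 Human lymphoblastoid LYMP1-002 cells, 2500/well, treated 16 h at 37 C; dead-cell protease cleavage of bis-AAF-R110 read by fluorescence (485/520); normalized to DMSO and 15 uM tetraoctylammonium bromide; AC50 from Hill fit.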

[7] = MultiTox-Fluor Cytotoxicity Assay - LYMP1-003 - Dead Cells (AID 961); also: nearly all actives have a fitted effect of over 70% in size
Procedure, shortened: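 Dead-cell protease release, detected as bis-AAF-R110 fluorescence at 485/520 nm, was measured in LYMP1-003 cells after 16 h compound treatment at 37 C. AC50 values came from Hill-modeled qHTS curves normalized to DMSO (0%) and 15 uM tetraoctylammonium bromide (100%).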

[8] = MultiTox-Fluor Cytotoxicity Assay - LYMP1-003 - Live Cells (AID 962);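 also: cells exposed to compound for 16 hours at 37 °C; cytotoxic hits lower the live-cell protease signal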
Procedure, shortened: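 LYMP1-003 lymphoblastoid cells, 2500/well in complete medium, treated 16 h at 37 C; live-cell protease cleavage of GF-AFC read by fluorescence (Ex/Em 405/510) after 60 min reagent; AC50 from Hill fits of concentration-response.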

[9] = Cell Viability - LYMP1-003 - Assay at 24 hr (AID 963)
Procedure, shortened: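 Human lymphoblastoid LYMP1-003 cells, 2500/well, treated 24 h at 37 C in complete medium. Viability read as intracellular ATP by CellTiter-Glo luminescence after 30 min at room temperature; AC50 from Hill-equation fits of qHTS concentration-response.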

[10] = Cell Viability - LYMP1-003 - Assay at 40 hr (AID 964); also: series mostly up to about 92 µM; nearly all actives have a fitted effect of over 60% in size
Procedure, shortened: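 LYMP1-003 human lymphoblastoid cells, 2500/well, preincubated 5 h at 37 C, then treated with compound for 40 h at 37 C. Intracellular ATP read by CellTiter-Glo luminescence after 30 min at room temperature; AC50 from Hill-equation fits.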

[11] = Cell Viability - LYMP2-003 (AID 965);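 also: cells exposed to compounds for 24 h before reading; nearly all actives have a fitted effect of over 50% in size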
Procedure, shortened: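 Acute cytotoxicity is scored as a concentration-dependent drop in intracellular ATP, measured by luciferase luminescence in human lymphoblastoid cells treated for 24 hours at 37 C. AC50 values derive from Hill-equation modelling.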

[12] = Cell Viability - LYMP2-004 (AID 966); also: nearly all actives have a fitted effect of over 65% in size
Procedure, shortened: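 Lymphoblastoid LYMP2-004 cells, 2500 per well, were preincubated for 5 hr and then treated with compound for 24 h at 37 C in complete medium. Viability was read as cellular ATP by CellTiter-Glo luminescence, and AC50 values were taken from Hill fits to concentration-response data.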

[13] = Cell Viability - LYMP2-005 (AID 967); also: series mostly up to about 92 µM
Procedure, shortened: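 qHTS viability screen in LYMP2-005 cells: 24 h at 37 C with compound, ATP luminescence via CellTiter-Glo, AC50 from Hill curves.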

[14] = Cell Viability - LYMP2-009 (AID 968); also: series mostly up to about 92 µM; nearly all actives have a fitted effect of over 55% in size
[15] = Cell Viability - LYMP2-011 (AID 969); also: nearly all actives have a fitted effect of over 60% in size
Procedure, shortened: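 2500 cells/well in complete medium, compound-treated 24 h at 37 C. Viability read as intracellular ATP by CellTiter-Glo luminescence after 30 min at room temperature. AC50 from Hill fits of qHTS concentration-response data.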

[16] = Cell Viability - LYMP2-013 (AID 970); also: series mostly up to about 92 µM; nearly all actives have a fitted effect of over 55% in size
Procedure, shortened: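 Human lymphoblastoid LYMP2-013 cells, 2500/well, treated 24 h at 37 C in complete medium; viability as intracellular ATP by CellTiter-Glo luminescence after 30 min. AC50 from Hill fits of qHTS concentration-response.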

[17] = Cell Viability - LYMP2-015 (AID 971); also: nearly all actives have a fitted effect of over 55% in size
Procedure, shortened: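 LYMP2-015 human lymphoblastoid cells (2500/well) in complete medium, compound-treated 24 h at 37 C; viability read as cellular ATP by CellTiter-Glo luminescence after 30 min at room temperature. AC50 from Hill-equation fits of qHTS concentration-response data.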

[18] = Cell Viability - LYMP2-017 (AID 972); also: series mostly up to about 92 µM; nearly all actives have a fitted effect of over 55% in size
Procedure, shortened: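 LYMP2-017 human lymphoblastoid cells (2500/well) settled 5 hr at 37 C, then exposed to compound 24 hr at 37 C in complete medium. Viability taken as intracellular ATP by CellTiter-Glo luminescence after 30 min at RT; AC50 from Hill fits.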

[19] = Cell Viability - LYMP2-019 (AID 973); also: nearly all actives have a fitted effect of over 55% in size
Procedure, shortened: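 Human lymphoblastoid LYMP2-019 cells (2500/well) preincubated 5 h at 37 C, then treated 24 h at 37 C in complete medium. Viability by CellTiter-Glo ATP luminescence after 30 min at room temperature; AC50 from Hill fits.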

Measured: Potency

CC(C)NCC(O)COc1ccc(COCCOC(C)C)cc1 (configuration not stated)
inactive: [1]

NCCc1ccc(O)c(O)c1
inactive: [1]

NC(N)=NC(=O)c1nc(Cl)c(N)nc1N
inactive: all assays above

C[C@]12CCC(=O)C=C1CC[C@@H]1[C@@H]2[C@@H](O)C[C@@]2(C)[C@H]1CC[C@]2(O)C(=O)CO
inactive: [1]

Nc1ccc(S(=O)(=O)Nc2ccnn2-c2ccccc2)cc1
inactive: [1]

Nc1nc2c(ncn2COCCO)c(=O)[nH]1
inactive: [1]

CC(=O)Oc1ccccc1C(=O)O
inactive: all assays above

CCOC(=O)N1CCC(=C2c3ccc(Cl)cc3CCc3cccnc32)CC1
inactive: [1]

Cc1oncc1C(=O)Nc1ccc(C(F)(F)F)cc1
inactive: [1]

N=c1nc(N2CCCCC2)cc(N)n1O
inactive: [1]

CNC[C@H](O)c1cccc(O)c1
inactive: [1]

C1COC(NC(C2CC2)C2CC2)=N1
inactive: [1]

O=C1CCc2cc(OCCCCc3nnnn3C3CCCCC3)ccc2N1
inactive: [1]

OC(CN1CCC(Cc2ccc(F)cc2)CC1)c1ccc(Cl)cc1 (configuration not stated)
inactive: [1]

Clc1cccc(Cl)c1NC1=NCCN1
inactive: [1]

NC[C@H](O)c1ccc(O)c(O)c1
inactive: [1]
